For 23 compounds, inhibition results are on record in PubChem BioAssay.

The experiment is described as follows: NFkB reporter suppression in cystic fibrosis bronchial cells – cell-based, uHTS hits, panel, cytotoxicity readout, dose response (AID 624344). Conditions: CF bronchial epithelial cells, PAF-induced NFkB reporter inhibition, with PAF, run 1; at 79 µM (top of the series) unless noted.
The term inhibition denotes the drop in the measured response relative to a control, in per cent. Turning to `O=C(NCc1ccccc1)C1=C[C@H](c2csc3ccccc23)C[C@H](OCc2ccc(CO)cc2)O1`, the inhibition was 72%.
For the compound `CCCCCOC(=O)c1[nH]c2c(c1C)C(=O)CC(c1ccco1)C2` (stereo not drawn), the inhibition was determined as 75%.
As for `CCN(CC)CCNC(=O)c1ccc(NC(=O)C2CCN(c3ncnc4sc(C)c(C)c34)CC2)cc1`, the figure is 112%; as for `Cc1cccc(C)c1NS(=O)(=O)c1ccc(-c2cnc(C3CC3)o2)cc1`, 112%; as for `CCOC(=O)c1c(-c2ccc(C)cc2)csc1NC(=O)c1ccc(N2C(=O)CCC2=O)cc1`, 30.1%.
For `CCCNC(=O)COC(=O)c1ccccc1C(=O)c1ccc(Cl)c([N+](=O)[O-])c1`, the inhibition amounted to 96.2%.
As for `COc1ccccc1NS(=O)(=O)c1cccc(-n2c(O)c(C=Nc3ccccc3C(=O)O)c3ccccc3c2=O)c1`, the inhibition was determined as 105%.
With `CC(C)C[C@H](CO)Nc1nc(Nc2cccc(Cl)c2)c2ncn(C(C)C)c2n1`, the inhibition was 112%.
As for `O=C(Nc1cccc(S(=O)(=O)N2CCCCC2)c1)Nc1ccc(Cl)cc1Cl`, the figure is 103%.
Take `COc1ccc(C2=Nn3c(nnc3-c3ccncc3)SC2)cc1`: the inhibition came out at 81.7%.
With `CC(C)C[C@@H](CN1CCCC1CN1C(=S)NC[C@@H]1Cc1ccc(O)cc1)N1C[C@H](Cc2ccc(O)cc2)N(CCc2ccccc2)C1=S` (stereo partly drawn), the inhibition worked out at 112%.
As to `COc1ccc(-c2nc(N3CCOCC3)nc3n[nH]c(N)c23)cc1`, the inhibition is 117%.
As to `COc1cc(-c2cc(C(=O)Nc3ccc(S(=O)(=O)NCc4ccco4)cc3)c3ccccc3n2)cc(OC)c1OC`, the inhibition was found to be 109%.
For `CS(=O)(=O)Nc1cccc(-c2cc(NC=O)c3ncc(-c4ccc(F)cc4)n3c2)c1`, the inhibition was found to be 84%.
As to `COc1cc2c(c(OC)c1OC)-c1ccc(SC)c(=O)cc1C(NC(=O)C(F)(F)F)CC2` (stereo not drawn), the inhibition turned out to be 72.8%.
Regarding `Brc1cccc(CSc2nnc(-c3ccncc3)o2)c1`, the inhibition was 105%.
In the case of `CCOC(=O)c1[nH]c(C)c(C(=O)N2CCc3ccccc32)c1C`, the inhibition was 34.1%.
As to `COc1ccc(CN(CCC(c2ccc(F)cc2)C2CCOC(C)(C)C2)C(=O)c2ccco2)cc1` (stereo not drawn), the inhibition amounted to 105%.
With `COc1ccc(-n2c(C)c(C(C)=O)c3cc(O)ccc32)cc1` the figure was 117%.
`COc1cccc(NC(=O)CN(C)CC(=O)Nc2ccc(C)c([N+](=O)[O-])c2)c1`: the inhibition came out at 80.7%.
`NC(=O)c1cc2ccc(O)cc2oc1=Nc1ccccc1`: the inhibition is 92.3%.
With `CCc1ccccc1NC(=O)CN(C)C(=O)Cn1ncc(Cl)c(Cl)c1=O`, the inhibition worked out at 102%.
As for `C/C=C/COC(=O)c1[nH]c2c(c1C)C(=O)CC(c1ccco1)C2` (stereo not drawn), the figure is 106%.
